Measured values taken from PubChem BioAssay AID651742 (Broad Institute, 2012).
Hit rate of the full screen: of about 5,600 compounds, about 780 (14%) were called active. Not shown: some 3% with an inconclusive outcome. Only a sample is shown. Unmarked numbers belong to inactive results.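 The calls were made as follows: active = mean signal decrease across replicates above about 35% based on untreated-well scatter, with enough replicates individually passing (limit read from the data); inconclusive = no rule stated though some were filed; inactive = the rest.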

Assay: cytotoxicity in mouse NIH/3T3 fibroblasts, confirmation, cytotoxicity control for T. cruzi proliferation inhibitor project, cell-based, cherry-pick, single point (AID 651742);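 also: 0% = median of neutral control wells and 100% = median of positive control wells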
Conditions: NIH/3T3 viability, CellTiter-Glo ATP luminescence, 90 h; at 8.35 µM; hits give high values
For `C[C@H]1CN([C@@H](C)CO)C(=O)Cc2cc(NC(=O)Cc3cn(C)c4ccccc34)ccc2O[C@@H]1CN(C)Cc1ccc(C(F)(F)F)cc1`, the cytotoxicity (signal decrease) was 7.48%.
With `COCC(=O)N1[C@H](CO)[C@@H](c2ccc(C#Cc3ccccc3F)cc2)[C@@H]1C#N` the cytotoxicity (signal decrease) was -6.81%.
`CCN(C[C@H]1[C@H](c2ccccc2)[C@H](CO)N1C(=O)C1CC1)C(=O)NC1CCCC1` gave a cytotoxicity (signal decrease) of -12.5%.
Work on `COCC#Cc1ccc([C@@H]2[C@H](CO)N3CCCCN(C(=O)CN(C)C)C[C@@H]23)cc1` yielded a cytotoxicity (signal decrease) of -18.1%.
Compound `C[C@H](CO)N1C[C@H](C)[C@H](CN(C)Cc2cccnc2)Oc2cc(C#CC3CCCC3)ccc2S1(=O)=O` has a cytotoxicity (signal decrease) of 32%.
In the case of `Cc1ccccc1-c1ccc([C@@H]2[C@H](CO)N3CCCCN(S(=O)(=O)c4ccc(F)cc4)C[C@@H]23)cc1`, the cytotoxicity (signal decrease) is reported as 43.8% (active).
Work on `C[C@H]1CCCCO[C@H](CN(C)Cc2ccc(C(F)(F)F)cc2)[C@@H](C)CN([C@@H](C)CO)C(=O)c2cc(NC(=O)C3CCCCC3)ccc2O1` yielded a cytotoxicity (signal decrease) of -5.99%.
`C[C@@H]1CN([C@H](C)CO)C(=O)c2cc(-c3cncnc3)cnc2O[C@H]1CN(C)C(=O)Nc1ccc2c(c1)OCO2` showed a cytotoxicity (signal decrease) of -12.9%.
`CCCNC(=O)N(C)C[C@@H]1Oc2ncc(C#Cc3ccccc3F)cc2C(=O)N([C@@H](C)CO)C[C@H]1C` gave a cytotoxicity (signal decrease) of -5.73%.
In the case of `O=C(c1ccc(F)cc1)N1CCCCN2[C@H](C1)[C@@H](c1ccc(C#CC3(O)CCCC3)cc1)[C@@H]2CO`, the cytotoxicity (signal decrease) is reported as 2.43%.
With `C[C@H]1CN([C@@H](C)CO)S(=O)(=O)c2ccc(C#CCN(C)C)cc2O[C@@H]1CN(C)Cc1ccc(F)cc1` the cytotoxicity (signal decrease) was 48.1% (active).
Work on `C[C@H]1CN([C@@H](C)CO)S(=O)(=O)c2ccc(C#CC3CCCC3)cc2O[C@H]1CN(C)C(=O)Cc1ccncc1` yielded a cytotoxicity (signal decrease) of 6.81%.
For `COc1ccc(CN(C)C[C@H]2OCCCC[C@H](C)Oc3ccc(NC(=O)Nc4ccc5c(c4)OCO5)cc3C(=O)N([C@H](C)CO)C[C@@H]2C)cc1`, the cytotoxicity (signal decrease) was 45.5% (active).
With `CCC(=O)N1CC[C@@H]2[C@@H](CO)N(C)c3ccc(-c4cccc(OC)c4)cc3[C@@H]21` the cytotoxicity (signal decrease) was -4.46%.
In the case of `O=C(c1ccccn1)N1CC[C@@H]2[C@H]1c1cc(-c3ccccc3)ccc1N[C@@H]2CO`, the cytotoxicity (signal decrease) is reported as 3.39%.
For `C[C@@H]1CN([C@H](C)CO)S(=O)(=O)c2ccc(-c3cccc(C#N)c3)cc2O[C@@H]1CN(C)C(=O)Nc1ccccc1F`, the cytotoxicity (signal decrease) was 45.7% (active).
With `CC(C)NC(=O)N1[C@H](C#N)[C@H](c2ccc(C#CC3CCCCC3)cc2)[C@H]1CO` the cytotoxicity (signal decrease) was -28%.
Work on `CNC[C@H]1OCCCC[C@H](C)Oc2ccc(NC(=O)Nc3c(C)noc3C)cc2C(=O)N([C@H](C)CO)C[C@H]1C` yielded a cytotoxicity (signal decrease) of 6.78%.
